Compound activity deposited in PubChem BioAssay by several laboratories.
Most compounds without a hit are left out; they make up all but 0.88% or so of the library.
MT1-MMP txn act – MT1-MMP promoter transcription activation | HT1080 MT1-MMP promoter luciferase reporter, luminescence, overnight; hits give high values | activation factor at 10 µM | 0.16% of 86,000 active;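 active means activation factor of at least 2 for MT1-MMP transcription at 10 µM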
FXIIa mix inh – blocks human factor XIIa in pooled compound mixtures. P00748. purified FXIIa, fluorogenic substrate. inhibition, % at 5 µM. 0.2% of 62,000 active. AID 684;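 further: 0% = enzyme without compound and 100% = no enzyme blank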
Target sequence (P00748 20-372 limits assumed): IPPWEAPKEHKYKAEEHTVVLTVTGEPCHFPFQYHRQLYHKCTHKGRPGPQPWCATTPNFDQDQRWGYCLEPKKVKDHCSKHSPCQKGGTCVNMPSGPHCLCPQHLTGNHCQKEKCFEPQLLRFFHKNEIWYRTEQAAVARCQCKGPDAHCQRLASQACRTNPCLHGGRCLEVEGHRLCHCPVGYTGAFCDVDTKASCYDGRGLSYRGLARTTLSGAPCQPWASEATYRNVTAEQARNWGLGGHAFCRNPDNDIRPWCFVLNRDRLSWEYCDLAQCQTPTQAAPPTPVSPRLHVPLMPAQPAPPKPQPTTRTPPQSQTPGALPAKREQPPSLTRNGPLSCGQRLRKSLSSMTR
Target sequence (P00748 373-615 limits assumed): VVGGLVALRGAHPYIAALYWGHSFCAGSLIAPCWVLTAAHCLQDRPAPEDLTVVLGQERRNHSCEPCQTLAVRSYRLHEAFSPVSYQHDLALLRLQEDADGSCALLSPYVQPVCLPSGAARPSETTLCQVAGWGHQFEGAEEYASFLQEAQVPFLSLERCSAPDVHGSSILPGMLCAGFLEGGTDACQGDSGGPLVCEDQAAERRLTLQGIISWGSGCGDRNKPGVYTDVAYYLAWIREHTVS
Her2 expr inh – Her2 kinase expression inhibition; P04626; SKBR-3 HER2 protein level, AlphaScreen, 18-24 h; hits give low values; HER2 level % of control, % at 10 µM; 0.69% of 65,000 active; AID 645;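 active means HER2 level under 5% of the carrier-only control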;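 further: 100% = DMSO carrier and 0% = 500 nM PU-H71 HSP90 inhibitor; lower value means stronger loss of Her2 protein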
FXIa mix inh – blocks human factor XIa in pooled compound mixtures. AID 680. purified FXIa, fluorogenic substrate. P03951. 0.19% of 62,000 active. inhibition, % at 5 µM;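 further: each value is inhibition by a whole ten-compound pool holding the compound; 0% = enzyme with no mixture and 100% = wells lacking enzyme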
Starred values were filed as active, the others as inactive; nt = not tested or not shown. Unless noted, no stated cut-off is given here; in the data, active means inhibition above about 20% (passing the limit was not always enough); inactive means the rest.

SMILES | MT1-MMP txn act | FXIIa mix inh | Her2 expr inh | FXIa mix inh
Cc1ccc2c(c1)CCCN2C(=O)c1c(C)noc1C | 1 | 1 | 122 | 3
Oc1ccccc1-c1cc(-c2ccco2)[nH]n1 | 2.1* | nt | nt | nt
COC(=O)[C@@]1(Cc2ccc(F)cc2)[C@@H]2C(=CC(=O)[C@H]2CC(=O)C(=O)N(C)C)CN1C(=O)c1ccccc1 | 1.1 | nt | nt | nt
CC(=O)C1C(c2ccccc2Cl)NC(=O)NC1(O)C(F)(F)F (configuration not stated) | 1.1 | 4 | 84 | -2
Clc1cccc2sc(N3CCCC3)nc12 | 1.5 | -3 | 68 | -30
CNC(=O)C1(CC(C)C)C=CCN1C(=O)c1ccccc1 (configuration not stated) | 1 | nt | nt | nt
COC(=O)[C@@H]1C[C@@]2(O)[C@@H](O)[C@@H](O)[C@@H](O)C[C@H]2N1Cc1ccc(C(C)(C)C)cc1 | 1.1 | nt | nt | nt
O=c1oc2ccccc2n1CSc1nc2ccccc2s1 | 2.1* | 7 | 75 | 4
Cn1c(Cl)cnc1C1CC(=O)c2cc(Cl)ccc2O1 (configuration not stated) | 0.6 | 6 | -15* | 10
O=C(c1cc2ccccc2oc1=O)N(Cc1ccccc1)Cc1ccc2c(c1)OCO2 | 2.5* | nt | nt | nt
COC(=O)c1ccc(C(NC(=O)OCc2ccccc2)/C(C)=C/[C@@H](C)C(=O)NCc2cccnc2)cc1 (some centres not stated) | 1.8 | nt | nt | nt
O=C(Oc1ccc(Cl)c2cccnc12)N1CCOCC1 | 1 | -1 | 1.0* | 9
CC(=O)Nc1ccc(OC(=O)c2ccco2)cc1 | 1 | nt | nt | nt
CCOC(=O)Cc1csc(-n2sc3ccccc3c2=O)n1 | 1.1 | 31* | 103 | -1
CC(=O)Nc1cccc(NC(=O)Nc2ccc(C(C)=O)cc2)c1 | 1.1 | 24 | 91 | 25*
Cc1ccc(Cl)cc1N1CCN(Cc2nc3c(c(=O)[nH]c(=O)n3C)n2CCc2ccccc2)CC1 | 1.2 | nt | 45 | nt
COC(=O)c1ccc(C(/C=C/[C@@H](C)C(=O)NCc2ccc(C)o2)NC(=O)OCc2ccccc2)cc1 (some centres not stated) | 1.2 | nt | nt | nt
C=CCN=C(NC#N)SCC(=O)c1cccc(OC)c1 | 2* | 2 | 42 | 0
CCOC(=O)c1ccc(N=c2sc(C(=O)OC)cc(=O)n2CCCN2CCOCC2)cc1 | 1.1 | 5 | 57 | -2
Cc1ccc(-c2nn3c(C)nnc3s2)cc1NC(=O)c1ccc(OC(C)C)cc1 | 1.1 | 2 | 77 | 22*
O=c1c(-c2cc3ccccc3o2)[n+]([O-])c2ccccc2n1OCc1ccccn1 | 1.6 | nt | nt | nt
Nc1ccc(Sc2nnnn2-c2ccccc2)c(Cl)c1 | 0.9 | 6 | 105 | 4
O=C(Nc1nc2n(n1)C(c1ccccc1)C=C(c1ccccc1)N2)c1ccco1 (configuration not stated) | 1.1 | 3 | -23* | 6
Cc1ccc(-n2nc3c(N4CCN(c5ccccc5)CC4)nnc(C)c3c2C)cc1 | 1.3 | nt | nt | nt
CCOc1ccc(NC(=O)C2CC(=O)N(CC)C(=Nc3ccc4c(c3)OCO4)S2)cc1 (configuration not stated) | 1.1 | -3 | 50 | 2
SMILES | MT1-MMP txn act | FXIIa mix inh | Her2 expr inh | FXIa mix inh
CCN1CCN(CCNC(=O)C2CCCN(Cc3nc(-c4cccc(Cl)c4)oc3C)C2)CC1 (configuration not stated) | 1.1 | 9 | 85 | 10
CCC1=C2CC[C@H]3C(=O)N(CC(=O)OC)C(=O)[C@H]3[C@H]2[C@@]2(Cc3ccccc3)C(=NCCOC)OC(=O)N2C1=O | 1.1 | nt | nt | nt
COC(=O)c1[nH]c2ccc(C)cc2c1NC(=O)CN1CCCc2ccccc21 | 1.3 | 3 | -22* | 10
Fc1ccccc1Cn1nnc(-c2ccc3c(c2)OCO3)n1 | 1.4 | nt | nt | nt
Cc1ccc(NC(=O)c2ccc(S(=O)(=O)NCC3CCCO3)cc2)cc1 (configuration not stated) | 1.4 | 22* | 66 | -1
CCCC[C@@H]1C[C@H]1C(NC(=O)c1ccco1)c1ccccc1C(F)(F)F (some centres not stated) | 1.2 | nt | nt | nt
N#Cc1c(SCC(N)=O)nc2c(c1-c1ccc(OCc3ccccc3)cc1)CCCC2 | 1.3 | nt | nt | nt
Nn1c(-c2ccccc2Cl)nnc1-c1ccccc1Cl | 2* | nt | nt | nt
CCOC(=O)c1ccc(NC(=O)N2CCN(CCc3ccccc3)CC2)cc1 | 1.1 | 5 | 79 | 11
CCCCn1c(SCC(N)=O)nnc1-c1ccco1 | 1.1 | -17 | 89 | 4
O=C1CC(Cc2ccc(Cl)cc2)C(=O)N1c1ccncc1 (configuration not stated) | 1.2 | nt | nt | nt
O=C(Nc1ccccc1N1CCCC1)c1cc2ccccc2o1 | 2* | 0 | 87 | -5
CCOc1cc(C(=O)NCCOC)ccc1OC | 1 | 9 | -8.0* | 4
Cc1sc2ncnc(Sc3nnnn3-c3ccccc3)c2c1C | 1.1 | -1 | -14* | 5
CCOC(=O)Cc1csc(NC(=O)COc2ccc(OC)cc2)n1 | 1 | 11 | 4.1* | -2
CC12CCCCC1(O)[N+](=O)C1=C(CCCC1)N2[O-] (configuration not stated) | 1 | 4 | -17* | 9
COc1ccc(CNc2ccc(C(=O)O)cc2)cc1 | 1.1 | 7 | -30* | 18
CCCC/C=C/C(NC(=O)Oc1cccc(C(F)(F)F)c1)c1ccccc1 (configuration not stated) | 1.2 | nt | nt | nt
O=C(Nc1ccc(N2CCOCC2)c(Cl)c1)c1cc2ccccc2o1 | 2.1* | nt | nt | nt
COC(=O)CSc1nnc(CNC(=O)Cc2ccccc2)n1C | 1.1 | 9 | 94 | 26*
COc1ccc(S(=O)(=O)n2nc(OC(=O)c3cccs3)cc2N)cc1 | 1.1 | 2 | 77 | 21
CCCc1cc2c(n1CCc1ccc(Cl)cc1)C(C)C1CN(C(=O)c3ccccc3)C(C)(C(=O)OC)C21 (configuration not stated) | 1 | nt | nt | nt
COC(=O)/C=C/S(=O)(=O)c1ccc(NC(C)=O)cc1 | 1.2 | 3 | -20* | -2
CCCCOC(=O)Nc1ccc(C(C)C)cc1 | 2.2* | nt | nt | nt
CN(C)C(=O)[C@H]1C[C@@H]1[C@H](NC(=O)OCc1ccccc1)c1ccccc1 | 1.1 | nt | nt | nt
C=CCn1c(=O)/c(=C2/SC(C)=C(C)N2CC)s/c1=C1/C(=O)N(C)C(=S)N1c1ccccc1 | 1 | nt | nt | nt
CCc1nc(C)ccc1OCC(=O)NCCCN(C)C | 1.1 | 10 | -28* | 9
COC(=O)[C@@]1(Cc2ccccc2)[C@H]2c3cc(C(=O)N4CCCC4)n(Cc4ccccn4)c3C[C@H]2CN1C(=O)c1ccccc1 | 1.2 | nt | nt | nt
Cn1c(=O)c(C(=O)COC(=O)c2cc(C(F)(F)F)nc3c(C(F)(F)F)cccc23)c(N)n(Cc2ccccc2)c1=O | 1.1 | nt | nt | nt
